Measured values published in PubChem BioAssay (Tox21).
Several values for one entry are separate records, joined by “and”; a condition that tells them apart may be missing. Equal entries are not always repeated. Inconclusive results are not listed. Values without a mark were called inactive. Activity calls are given as the source filed them. Calls come from the whole dose curve; as a rule, active = well fitted activation curve with a large enough effect in the repeat runs; inconclusive = weak or mixed curves; inactive = no such curve, though single readings can be large or run the other way.

molecular target: Nuclear receptor subfamily 1 group I member 2 (Rattus norvegicus) (UniProt Q9R1A7); assay: Rat pregnane X receptor (rPXR) activation by small molecules, qHTS assay (AID 1346983); conditions: rPXR luciferase reporter cells, One-Glo luminescence, 24 h; max activation: active compounds read high; note: nearly all actives have a fitted effect of over 20% in size
Sequence (Q9R1A7 whole entry, looked up): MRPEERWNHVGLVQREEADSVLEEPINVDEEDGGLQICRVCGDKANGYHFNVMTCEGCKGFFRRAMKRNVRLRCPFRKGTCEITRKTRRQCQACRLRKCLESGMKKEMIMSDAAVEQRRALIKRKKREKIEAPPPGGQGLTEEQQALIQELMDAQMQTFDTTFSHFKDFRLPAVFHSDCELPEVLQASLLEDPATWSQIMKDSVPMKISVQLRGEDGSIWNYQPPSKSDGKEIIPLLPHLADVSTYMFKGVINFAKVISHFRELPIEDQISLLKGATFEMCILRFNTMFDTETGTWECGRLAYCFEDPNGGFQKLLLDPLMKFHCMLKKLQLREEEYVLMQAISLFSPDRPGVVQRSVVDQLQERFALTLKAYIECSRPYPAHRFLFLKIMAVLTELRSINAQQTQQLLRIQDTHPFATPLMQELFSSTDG
Description: National Center for Advancing Translational Sciences [NCATS] NIH Chemical Genomics Center [NCGC] U.S. Environmental Protection Agency [EPA] National Institutes of Environmental Health Sciences [NIEHS] National Toxicology Program [NTP] Assay overview: The Pregnane X receptor (PXR), a ligand activated nuclear receptor plays a critical role in the regulation of genes involved in drug metabolism and transporters. PXR binds xenobiotics and when compounds interact with PXR produces enhanced expression of CYP3A genes. In humans PXR activation and CYP3A4 induction can be problematic due to their interactions with co-medicated drugs and decrease their efficacy or increase their own metabolism. However, there are known species-specific differences with regard to PXR activation that should be taken into account when animal PXR data are extrapolated to humans. A cell based rat PXR (rPXR) assay (developed by Puracyp, Inc., CA) was used to assess the activation of rPXR.
Assay Protocol Summary: rPXR cells were dispensed at 2,000 per well in 5uL of assay medium into white, solid-bottom 1536-well plates using a Multidrop Combi dispenser (Thermo Scientific). The assay plates were incubated at 37 C for 5hr before transferring 23 nL of test compounds dissolved in DMSO and positive control via Pintool station (Wako). The assay plates were incubated at 37 C for 24 hr. Then 5ul One-Glo assay reagent (Promega) was added to each plate by a Flying Reagent Dispenser (FRD, Aurora Discovery) and following 30 min incubation at room temperature, luciferase activity was quantified on a ViewLux plate reader (Perkin Elmer).
% is set by controls: 0 for no effect and ±100 for the full control effect; potency is the fitted concentration of half-maximal effect.

SMILES | max activation | Potency
N[C@@H](CSSC[C@H](N)C(=O)O)C(=O)O | -1.39% | 
Nc1ncnc2c1ncn2[C@@H]1O[C@H](COP(=O)(O)O)[C@@H](O)[C@H]1O | -2.61% | 
CO[C@H]1C=CO[C@@]2(C)Oc3c(C)c(O)c4c(O)c(cc(O)c4c3C2=O)NC(=O)/C(C)=C\C=C/[C@H](C)[C@H](O)[C@@H](C)[C@@H](O)[C@@H](C)[C@H](OC(C)=O)[C@@H]1C | -1.49% | 
Oc1c(Br)cc(Br)c2cccnc12 | -2.52% | 
C[C@@]12C(=O)OC(=O)[C@]1(C)C1CCC2O1 | -13% | 
C/C=C/C=N/NC(=O)c1ccncc1 | -3.54% | 
CCCCCCCC/C=C\CCCCCCCC(=O)NCc1ccc(O)c(OC)c1 | -4.67% | 
CCN(CC)CCCN(c1ccccc1)C1Cc2ccccc2C1 | -18.4% | 
CCCN(CCc1cccs1)[C@H]1CCc2c(O)cccc2C1 | -1.95% | 
CCN(CC)CCOc1ccc(C(O)(Cc2ccc(Cl)cc2)c2ccc(C)cc2)cc1 (stereo not given) | -4.47% | 
O=C1Nc2ccc(Cl)cc2[C@@](C#CC2CC2)(C(F)(F)F)O1 |  | 28.2 µM (active)
CNC(=O)c1cc(Oc2ccc(NC(=O)Nc3ccc(Cl)c(C(F)(F)F)c3)cc2)ccn1 | -24.5% | 
CCOC(=O)[C@@](C)(N)Cc1ccc(O)c(O)c1 | -0.299% | 
CCN(CC)CCSC(=O)C(c1ccccc1)c1ccccc1 | 3.39% and -0.327% | 
O[C@@H](c1cc(C(F)(F)F)nc2c(C(F)(F)F)cccc12)[C@H]1CCCCN1 | -16.9% | 
COc1cc(C=C2CCC/C(=C\c3ccc(O)c(OC)c3)C2=O)ccc1O | -7.88% | 
CCCCN(CCCC)CCC(O)c1cc2c(Cl)cc(Cl)cc2c2cc(C(F)(F)F)ccc12 (stereo not given) | -2.62% | 
CNCC[C@H](Oc1cccc2ccccc12)c1cccs1 | -8.93% | 
CC1=C(/C=C/C(C)=C/C=C/C(C)=C/C(=O)Nc2ccc(O)cc2)C(C)(C)CCC1 | -17.3% | 
CCCSS/C(CCO)=C(\C)N(C=O)Cc1cnc(C)nc1N | 9.56% | 

SMILES | max activation | Potency
CCCCCCCCCCOCC(O)CN (stereo not given) | -17.7% | 
Cc1cccc(C)c1NC(=O)CN1CCN(CCCC(c2ccc(F)cc2)c2ccc(F)cc2)CC1 | 3.4% | 
S=P(N1CC1)(N1CC1)N1CC1 | -4.01% | 
CC(NCCC(c1ccccc1)c1ccccc1)c1ccccc1 (stereo not given) | -19.7% | 
COC(=O)C1=C(C)NC(C)=C(C(=O)OCCCN2CCC(c3ccccc3)(c3ccccc3)CC2)C1c1cccc([N+](=O)[O-])c1 (stereo not given) |  | 5.01 µM (active)
COc1ccccc1OCCNCC(O)COc1cccc2[nH]c3ccccc3c12 (stereo not given) | 7.65% | 
COc1cc(C(=O)NS(=O)(=O)c2ccccc2C)ccc1Cc1cn(C)c2ccc(NC(=O)OC3CCCC3)cc12 | -0.0293% | 
CCCCOc1ccc(C(=O)CCN2CCCCC2)cc1 | -1.67% | 
COc1cccc(CCc2ccccc2OCC(CN(C)C)OC(=O)CCC(=O)O)c1 (stereo not given) | -1.75% | 
CCOC(=O)C1=C(C)NC(C)=C(C(=O)OCC)C1c1ccccc1/C=C/C(=O)OC(C)(C)C |  | 3.55 µM (active)
CC(=O)Oc1ccc(C2(c3ccc(OC(C)=O)cc3)C(=O)Nc3ccccc32)cc1 | -4.61% and -2.34% | 
C[n+]1c2cc(N)ccc2cc2ccc(N)cc21 (tested in a mixture with another compound) | -10.5% | 
CCCCCCCCCCCCCCNCCO | 11.2% | 
COCC(=O)O[C@]1(CCN(C)CCCc2nc3ccccc3[nH]2)CCc2cc(F)ccc2[C@@H]1C(C)C | -19.6% | 
C=C(c1ccc(C(=O)O)cc1)c1cc2c(cc1C)C(C)(C)CCC2(C)C | -18.2% | 
NC(=O)C(=O)N/N=C/c1ccc([N+](=O)[O-])o1 | -0.701% | 
O=C1OC(OC(=O)c2cccnc2Nc2cccc(C(F)(F)F)c2)c2ccccc21 (stereo not given) | -3.51% | 
NCCCC(O)(P(=O)(O)O)P(=O)(O)O | -1.25% | 
Cc1c(C)n(Cc2ccccc2)c2ccc(C(=O)OCCN(C)C)cc12 | 1.71% | 
CC(CN(C)C)CN1c2ccccc2CCc2ccccc21 (stereo not given) | -1.19% | 
